We go through 38 molecules from publication PMC13494018.

This assay deals with VTCN1, Q7Z7D3.

A number with no mark means an inactive call. How the calls were made is not given here.

VTCN1, Q7Z7D3, sequence (Q7Z7D3 whole entry): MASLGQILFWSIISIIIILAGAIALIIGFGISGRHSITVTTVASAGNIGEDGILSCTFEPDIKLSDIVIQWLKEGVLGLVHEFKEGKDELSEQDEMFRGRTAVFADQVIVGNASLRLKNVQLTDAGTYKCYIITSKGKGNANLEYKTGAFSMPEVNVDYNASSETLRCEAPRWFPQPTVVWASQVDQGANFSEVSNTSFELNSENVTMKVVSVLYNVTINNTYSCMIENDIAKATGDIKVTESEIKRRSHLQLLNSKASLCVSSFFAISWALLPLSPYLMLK

B1: design_604_3e0b3014-b333-46f1-8adc-d7f0bf8048fa_12_dldesign_0_cycle1_af2pred (protein)
chain: MNLEEAKNLLEAAKELVEEAKELLKEGKYKQALAFAKTAYEIAEKVAKEVPELAKEAEKIKKEAKEVIEEAKKAL
Regarding B1, the “binding in a display sort” value is “not found”.

B2: design_603_0b98da89-d791-4423-9b2d-fd1b7292da18_2150_dldesign_0_cycle1_af2pred (protein)
chain: HERFKYAASAETIAEQVEETAKIYGDEELKEAAKKIKEAAKEAEKSEDAEEAKKAYEKAKEIRKKARKELKAKKA
For the molecule B2, the “binding in a display sort” value was “not found”.

B3: design_603_0b98da89-d791-4423-9b2d-fd1b7292da18_2015_dldesign_0_cycle1_af2pred (protein)
chain: KETAEELLENARKLAEKAGELVGPELLEVMEKMIEAAKKEDGKKEIEELAKEALELAKKAGVPEAAEYIHQAKADAYAANVFRK
In the case of B3, the “binding in a display sort” value is “not found”.

B4: design_604_3e0b3014-b333-46f1-8adc-d7f0bf8048fa_423_dldesign_0_cycle1_af2pred (protein)
chain: AKEKALKEALKEFDKAQEYGFDYVAEAKKNPEVYEEAYEERKKAIKEAKELYKEATTEEKAKELLELAKKEAEKFKEKAKEL
As to B4, the “binding in a display sort” value was “not found”.

B5: design_604_3e0b3014-b333-46f1-8adc-d7f0bf8048fa_596_dldesign_0_cycle1_af2pred (protein)
chain: DAKKEIQELTDEAIKKIEEYAKKAKDPKNYEKAIKEAVDTVHEAQQKLAEIGKKYGPEAEKYAKEQRKKVIDAGKKYIEEAKKAQA
In the case of B5, the “binding in a display sort” value is “not found”.

B6: design_603_0b98da89-d791-4423-9b2d-fd1b7292da18_1699_dldesign_0_cycle1_af2pred (protein)
chain: MTDLEIVEENIKEAREEFARDPRLGLAVARATVSTAKAMSKKSEEGKKALEKAKAFLEELEAEYRARLAAAAAAAAAAE
For B6, the “binding in a display sort” value was “not found”.

B7: design_604_3e0b3014-b333-46f1-8adc-d7f0bf8048fa_503_dldesign_0_cycle1_af2pred (protein)
chain: SAALVDARVAAADALYDAAIAAGYESLAGKIATAFIRGAATGVEAALERASAVAPEELKPVVAAEAAKVAAVA
On to B7, for which the “binding in a display sort” value was “not found”.

B8: design_603_0b98da89-d791-4423-9b2d-fd1b7292da18_2381_dldesign_0_cycle1_af2pred (protein)
chain: AAAAAEEAATAAAAALGKAVAAQVLAAADDPEKRGALVAEAQAIADKLSPAQRAAMAAAMHEAHEKIAEKKSEKAR
Consider B8, for which the “binding in a display sort” value is “not found”.

B9: design_603_0b98da89-d791-4423-9b2d-fd1b7292da18_1193_dldesign_0_cycle1_af2pred (protein)
chain: GEEEKLKELIKKTEELAEGTEKLAKKVSEKYPEFEEELKKAAEEAKKAAEEAKKNPEKAPEQYKKVNEKNFEVQQLRAEGKYKS
Regarding B9, the “binding in a display sort” value was “not found”.

B10: design_603_0b98da89-d791-4423-9b2d-fd1b7292da18_1380_dldesign_0_cycle1_af2pred (protein)
chain: GEEVAKVLEKNAEIAREGDAEEAIAALKEAAKELNKYHKLQPYAERLEFLAEELKKNKADPEKAAAIAKYGAELLKKAAEVAK
For the molecule B10, the “binding in a display sort” value was “not found”.

B11: design_603_0b98da89-d791-4423-9b2d-fd1b7292da18_1363_dldesign_0_cycle1_af2pred (protein)
chain: EEEERKSRQAYGKALSLIELARHAAKADPKAYPLALKYIEKAKELAEEASEELKKEVLEEAEEAEKEVLELGKK
Take B11: the “binding in a display sort” value was “not found”.

B12: design_603_0b98da89-d791-4423-9b2d-fd1b7292da18_2191_dldesign_0_cycle1_af2pred (protein)
chain: MEEAKKKAEELIKRAKEHVEKARKIAKEGGSTMEAMLHILEAEADAREALKIGEKYPELKEMAEEAKEYVKKTRKEIKAILKA
B12: the “binding in a display sort” value was “not found”.

B13: design_604_3e0b3014-b333-46f1-8adc-d7f0bf8048fa_148_dldesign_0_cycle1_af2pred (protein)
chain: MKEASEEMAKAYEALAELRLLAKKIPEFKEDAEKAEKKLKEAVKADPETALKLAKETKEEVEKAIEKAKKKL
For the molecule B13, the “binding in a display sort” value was “not found”.

B14: design_603_0b98da89-d791-4423-9b2d-fd1b7292da18_1535_dldesign_0_cycle1_af2pred (protein)
chain: MEEKYLKEAEKLLEEGKKEIERAGKEEGAEAAKEVGKKYLEKLTEVAKKLSPEKEGEVLLKFKKESMKIIKEAEEREK
On to B14, for which the “binding in a display sort” value is “not found”.

B15: design_604_3e0b3014-b333-46f1-8adc-d7f0bf8048fa_253_dldesign_0_cycle1_af2pred (protein)
chain: SETTEKLKKELEAAKKEGKEALAKAEAAGDAEAAKKAGSDAAGKLYEIAAEADSAGDKETAKEARKAAKEIREAAKKAIAAAKAKAAA
As for B15, the “binding in a display sort” value was “not found”.

B16: design_603_0b98da89-d791-4423-9b2d-fd1b7292da18_1249_dldesign_0_cycle1_af2pred (protein)
chain: AEASKQAAKEIAATVRKLGEKVPEAAPLAEEAAKAVEAAAGEAPEKIAAVAIAALKEIGEKVPEATSLANEARAEARGIAHEAKK
On to B16, for which the “binding in a display sort” value is “not found”.

B17: design_603_0b98da89-d791-4423-9b2d-fd1b7292da18_2319_dldesign_0_cycle1_af2pred (protein)
chain: AETWLDALDDAAKDHPSFAYAFATSIAKRAEEKIKELTEKAKENASNPELKKKLLEKAEEYKKVLEKAKEVAEKALKEYLA
In the case of B17, the “binding in a display sort” value is “not found”.

B18: design_603_0b98da89-d791-4423-9b2d-fd1b7292da18_1486_dldesign_0_cycle1_af2pred (protein)
chain: MSIELLAEAARAAVRIARALGEAEDVETAVAFRDKAIEAAAEDEEMAKKIIAAAKEVEDPATALAAARAALAAVEAFAA
For B18, the “binding in a display sort” value was “not found”.

B19: design_603_0b98da89-d791-4423-9b2d-fd1b7292da18_1818_dldesign_0_cycle1_af2pred (protein)
chain: AEEKIKEGEEKAKKFVEKAKELAKEGKYNAALGYVEAAKDVAKEIEKLSEEGKEVGKKIKEEAEKAEKIVKEKEKEKKELEE
Regarding B19, the “binding in a display sort” value was “not found”.

B20: design_603_0b98da89-d791-4423-9b2d-fd1b7292da18_2177_dldesign_0_cycle1_af2pred (protein)
chain: MKALEEAEEFAKKMIEEAKKWGEAEADVAKVLGKSLLEAVEKTLKEKNEEAALAVAKEGKEKAKKIMDRIKEDIERAKKS
Turning to B20, the “binding in a display sort” value is “not found”.

B21: design_604_3e0b3014-b333-46f1-8adc-d7f0bf8048fa_171_dldesign_0_cycle1_af2pred (protein)
chain: QEALKKELEKAAAKVKELAEYIEKNAEKLTAEEAEKIAEELRKLAKKLREIGEKLDAETRKEAQKAVDLAYEAAALAKSIAARKK
Turning to B21, the “binding in a display sort” value is “not found”.

B22: design_603_0b98da89-d791-4423-9b2d-fd1b7292da18_2081_dldesign_0_cycle1_af2pred (protein)
chain: AEEAEKKVKELAKKAEEAFRRAREAGAKAVEKDPSVAKRASELVHQAAQYRAEAKAAKDPEEAKEALKKAEKAREELEKLAKA
Take B22: the “binding in a display sort” value was “not found”.

B23: design_603_0b98da89-d791-4423-9b2d-fd1b7292da18_2026_dldesign_0_cycle1_af2pred (protein)
chain: SSMKEEEIKEMEKAAKKAAELLDDEEAAKKLLEAVKLAIEDPKEGTKKLREIAKEIGAKGSEEVKKALEEAVHAALRYRAI
B23: the “binding in a display sort” value was “not found”.

B24: design_604_3e0b3014-b333-46f1-8adc-d7f0bf8048fa_188_dldesign_0_cycle1_af2pred (protein)
chain: GALEEIKKLGKKAKEAAKNGDSSEAIREFAKLAKAAGKALTPEFAKKASEKLYEVVDTLAKDEEEGKKLLEKKVEEIVKEAKKYLE
Consider B24, for which the “binding in a display sort” value is “not found”.

B25: design_603_0b98da89-d791-4423-9b2d-fd1b7292da18_1531_dldesign_0_cycle1_af2pred (protein)
chain: SEAKEEAKKALERLKKVRERAKEEAPLLTPEERKELSELLAKAREYLNLALVSKDEKEAKKYVEKGKEYLEKAEKLIEKAKAKA
Regarding B25, the “binding in a display sort” value is “not found”.

B26: design_603_0b98da89-d791-4423-9b2d-fd1b7292da18_2465_dldesign_0_cycle1_af2pred (protein)
chain: ASEKAKAFSEAQRLLVRAGKLAAADPKTAPVAELVQKAIFALGDNLEEGLKLAEEAAELAKKIGDEETAKLVKEAAEKIKEVI
With B26, the “binding in a display sort” value was “not found”.

B27: design_604_3e0b3014-b333-46f1-8adc-d7f0bf8048fa_145_dldesign_0_cycle1_af2pred (protein)
chain: IKQLEQLLEMAEEEAKKDPVTGIALARATINRADRLAASGTPEEAKKANEIKEKAEKVKKEAEAKLAAAEAAAKA
As to B27, the “binding in a display sort” value was “not found”.

B28: design_603_0b98da89-d791-4423-9b2d-fd1b7292da18_1770_dldesign_0_cycle1_af2pred (protein)
chain: DLEEVKKKASELLFKAIDLVSSGEKEEEGEKAIEEAKKILLSYGKEHPEYAKEMEEGAKKVESVYESAKKAAK
Consider B28, for which the “binding in a display sort” value was “not found”.

B29: design_603_0b98da89-d791-4423-9b2d-fd1b7292da18_1568_dldesign_0_cycle1_af2pred (protein)
chain: DEELKKEAKEEIKKAAEKGIAAAKAGNILEAQFYAVEAREIGREYAKKIKNKELAKEVKEYAKKQAEKIRAEAAKVLAA
With B29, the “binding in a display sort” value is “not found”.

B30: design_604_3e0b3014-b333-46f1-8adc-d7f0bf8048fa_75_dldesign_0_cycle1_af2pred (protein)
chain: SAEAEEAEKKALLEFSEAAAELRGLATLGKNKGNAKELAEKGFKAIEEGKKALEAATKTEEKKEIATRYAKELKELKEKLEKALS
As to B30, the “binding in a display sort” value is “not found”.

B31: design_603_0b98da89-d791-4423-9b2d-fd1b7292da18_2382_dldesign_0_cycle1_af2pred (protein)
chain: ALAAAKEKAKAIEEKLSQAIFDGADKGPEVVFKAAEEAEKEVEEMKKADPKAKEEVKRAKEAVKKAKAVGKSMKEAEENAKKGA
With B31, the “binding in a display sort” value was “not found”.

B32: design_603_0b98da89-d791-4423-9b2d-fd1b7292da18_1163_dldesign_0_cycle1_af2pred (protein)
chain: MEALKEIKELMKKAEEEAKKLAKSMGVEGAKEGLKVAEKYFSSIFDIAIEKLTPEEAKEALDIANKAAKEIKDYIDKAIAEK
For the molecule B32, the “binding in a display sort” value is “not found”.

B33: design_604_3e0b3014-b333-46f1-8adc-d7f0bf8048fa_498_dldesign_0_cycle1_af2pred (protein)
chain: MLEFLEKVEEKADKKIEEALAKEDPVKALEEEKKKMEAELKAKSEAAKGDPGLHKLYLTAARLAKNQFDVEIKKAKEELE
Take B33: the “binding in a display sort” value was “not found”.

B34: design_603_0b98da89-d791-4423-9b2d-fd1b7292da18_2271_dldesign_0_cycle1_af2pred (protein)
chain: MTPEEKKAAEAEKIAAAADAAIKAAEKAIASGTKAEIATEAARLESVAMAAKALGTAPDIAERAEAAAEKAWQAAVEKLE
As for B34, the “binding in a display sort” value is “not found”.

B35: design_603_0b98da89-d791-4423-9b2d-fd1b7292da18_1252_dldesign_0_cycle1_af2pred (protein)
chain: AKEVVKKAKAEAKKLGEKAAAAETLEEAKKLVKELRKEAEKQAKEMKKAGAPEKDIKEVLTTAAELGAEALAEVRS
B35: the “binding in a display sort” value was “not found”.

B36: design_603_0b98da89-d791-4423-9b2d-fd1b7292da18_1956_dldesign_0_cycle1_af2pred (protein)
chain: VTRAELAALAHEVQEAANEVYFEAKKSKNTEKLQALAREAKALVKQAASADPETALALLKEAQALVDEAKKILEKEKKE
As to B36, the “binding in a display sort” value is “not found”.

B37: design_603_0b98da89-d791-4423-9b2d-fd1b7292da18_1943_dldesign_0_cycle1_af2pred (protein)
chain: PPADELLALADKKAEEVEKKIEEAAEYGKKSGDKEKALKLIDEVLKEAEKEAEELIAKPETRAAGVILRNEAEVMAKNAKEKLLK
As for B37, the “binding in a display sort” value was “not found”.

B38: design_603_0b98da89-d791-4423-9b2d-fd1b7292da18_2259_dldesign_0_cycle1_af2pred (protein)
chain: GAAALAAGKAALKEAKDTAAKANEAMGGGLQPVFDSAMKTVEAKKGDPAAYLKAATAFKTTFSRILKLAS
Consider B38, for which the “binding in a display sort” value is “not found”.
